37 compounds from PubChem BioAssay (NCI) can be followed below.

About 83,000 compounds went through this panel and 20% of them were active in at least one assay; those are over-represented in the sample as a whole.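 How to read the values: 0–100, growth inhibition (40 = 60% inhibited); 0, no net growth; -100 to 0, cell death (-40 = 40% of starting cells died; -100 = all dead).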 Active and inactive are the calls of the source. Rule for the calls: active = growth percent below 10; inactive = the rest.

The assay deals with HL-60(TB) leukemia. In words: NCI-60 one-dose screen, 48 h (100 = growth as untreated, 0 = no growth, -100 = all killed). Particulars: 10 µM unless noted.
With `O=C(Nc1ccccc1C(F)(F)F)C1=NCCCCN1`, the growth is 99.8% (inactive).
The figure for `O=C(OC1CCCC1)c1ccccc1Cl` is 99.2% (inactive); for `O=C(O)Cc1ccc2c(c1)Cc1cccnc1O2` it is 103% (inactive).
Take `Cc1cc(Cc2cc(C)c(O)c(C)c2)cc(C)c1O`: the growth was 15.6% (inactive).
The figure for `Cc1cc(C(=O)CCCC(=O)c2cc(C)c(O)c(C)c2)cc(C)c1O` is 84.6% (inactive).
As for `CC[C@]1(O)CC2CN(CCc3c([nH]c4ccccc34)[C@@](C(=O)OC)(c3cc4c(cc3OC)N(C)[C@H]3[C@@](O)(C(=O)OC)[C@H](OC(C)=O)[C@]5(CC)C=CCN6CC[C@]43[C@@H]65)C2)C1` (some centres not stated), the growth was 2.87% (active).
Consider `NCCOc1ncccc1/C=C1\c2ccccc2-c2ccc(F)cc21`, for which the growth was -38.6% (active).
Turning to `COc1cc(Nc2ccnc(NCCCNc3ccnc4cc(Cl)ccc34)n2)cc(OC)c1`, the growth was -76.9% (active).
The figure for `C=C(C)C1CCC2(C(=O)O)CCC3(C)C(CCC4C5(C)CCC(OC(=O)NCc6ccccc6)C(C)(C)C5CCC43C)C12` (configuration not stated) is 23% (inactive); for `COc1ccc2cnc(N)c(C#Cc3cc(C(=O)Nc4ccc(CN5CCN(C)CC5)c(C(F)(F)F)c4)cnc3C)c2c1` it is 95% (inactive).
Turning to `CCNCCCn1c2c(c3ccc([N+](=O)[O-])cc3c1=O)C(=O)c1cc(OC)cnc1-2`, the growth is -36% (active).
The figure for `Cn1c(/C=C/[N+](=O)[O-])cc2ccccc21` is 53.4% (inactive).
On to `Cc1cc(N[C@@H]2CCC[C@H](Nc3ccnc4cc(Cl)ccc34)C2)nc(N2CCCCCC2)n1`, for which the growth is -72.5% (active).
`CC1(C)N=C(N)N=C(N)N1c1ccc(CCc2ccccc2)c(Cl)c1`: the growth was 2.09% (active).
The figure for `COc1ccc(-c2cc(-c3ccc(Cl)cc3)nc(SCCCC(=O)NO)n2)cc1` is -22.9% (active); for `CC(Cc1cccc(C(F)(F)F)c1)NCCOC(=O)c1ccccc1` (configuration not stated) it is 102% (inactive).
On to `C=C(c1ccc(C(=O)O)cn1)c1cc2c(cc1C)C(C)(C)CCC2(C)C`, for which the growth is 84.9% (inactive).
With `COc1cc(Cl)cc(-c2nn(-c3cccc(NC(=O)Nc4ccc(Cl)c(Cl)c4)c3)cc2-c2ccncc2)c1`, the growth was -5.12% (active).
With `CC1CCc2c(sc(NC(=O)CSc3nnc4ccccn34)c2C(N)=O)C1` (configuration not stated), the growth is 74.9% (inactive).
On to `C=C1C(=O)O[C@H]2[C@H]1CC/C(COC(=O)CCCCCCC(=O)OC/C1=C/CC[C@@]3(C)O[C@H]3[C@H]3OC(=O)C(=C)[C@@H]3CC1)=C\CC[C@@]1(C)O[C@@H]21`, for which the growth was -13.8% (active).
For `O=C(/C=C/c1ccc(Cl)cc1)c1ccccc1`, the growth was 99.9% (inactive).
Under `O=C(/C=C/c1ccccc1)N(C1CCCCC1)C1CCCCC1` stands 74% (inactive); under `CCOC(=O)c1cc(N)nc2ccccc12`, 104% (inactive).
Under `O=C1NC(=O)C(Cc2ccc(OCc3ccc(-c4ccc(Cl)cc4Cl)cc3)cc2)S1` (configuration not stated) stands 56.9% (inactive).
Under `CC(C)CCSc1nc(NNC(N)=O)c(C#N)c(-c2ccccc2)n1` stands 99.8% (inactive); under `CC1(C)N=C(N)N=C(N)N1c1cccc(C#N)c1`, 35.7% (inactive); under `CNS(=O)(=O)c1cccc(-c2ccc3c4c(n(C)c(=O)c3c2)-c2ccccc2C4=O)c1`, -4.99% (active).
For the compound `CCC(C)(C)c1ccc(OCCCCCCN2CCN(c3ccc(C)c(Cl)c3)CC2)cc1`, the growth is 84.5% (inactive).
Regarding `O=C1c2c(c3c4cccnc4[nH]c3c3ccc4ccccc4c23)C(=O)N1O`, the growth was 5.07% (active).
The figure for `CCCCc1ccc(C(O)(CCN2CC3CCC(CC3)C2)c2ccccc2)cc1` (configuration not stated) is 84.5% (inactive); for `COc1ccc(/C(=C2\O[C@@H]([C@H](O)CO)[C@H]3OC(C)(C)O[C@@H]23)c2cc(OC)c(OC)c(OC)c2)cc1O` it is -2.8% (active); for `C=C1c2c(C)nn(-c3ccc(NC(C)=O)cc3)c2N(C)C23CC1C1(C)c4c(C)nn(-c5ccc(NC(C)=O)cc5)c4N(C)C(C)(CC12)C3` (configuration not stated) it is -20.6% (active).
Under `CC1(C)CC([P+](c2ccccc2)(c2ccccc2)c2ccccc2)=NN1` stands -49.2% (active); under `CC(=O)NC1(C(=O)O)CCCC1`, 101% (inactive).
The figure for `NC(=N\N=C/c1ccccc1[N+](=O)[O-])/C(N)=N\N=C/c1ccccc1[N+](=O)[O-]` is 105% (inactive); for `Clc1cc(Cl)cc(N2N=C(c3cccc(Nc4ccncc4)c3)CC2c2ccccc2)c1` (configuration not stated) it is 4.62% (active); for `O=c1c2cccc3c(Nc4ccccn4)ccc(c32)c2nc3ccccc3n12` it is 62.3% (inactive).
